Reference: PubChem BioAssay (EPA / NIEHS)
Records with an inconclusive call do not appear. Active and inactive are the calls of the source. How the source made its calls, unless noted: active means hit-call score of the fitted dose curve at least 0.9, where 1 is the maximum; inactive means score below 0.9.

Legend:
[1] = CCTE_Mundy_HCI_Cortical_Synap_Neur_Matur_BPCount: CCTE's Synaptogenesis and Neurite Maturation Assay in rat cortical cells for Branch Point Count, Mundy Lab (AID 2284211)
Method in brief: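 In this multiplexed morphology assay, cortical cells from rat receive chemicals at DIV 7 and are fixed at DIV 12, then immunostained and imaged; branch points are counted, with DMSO as baseline.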

[2] = CCTE_Mundy_HCI_Cortical_NOG_NeuriteCount: CCTE's Neurite Outgrowth Assay in rat cortical cells for Neurite Count, Mundy Lab (AID 2284212);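 further: cells fixed about two days after chemical exposure began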
Method in brief: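 Rat cortical primary cells; compound added 2 h post-plating, 1/10 dilution of working solution. Anti-betaIII-tubulin/AF488 ICC; ArrayScan neurite count vs DMSO.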

[3] = CCTE_Mundy_HCI_Cortical_NOG_NeuriteLength: CCTE's Neurite Outgrowth Assay in rat cortical cells for Neurite Length, Mundy Lab (AID 2284213)
Method in brief: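 First, rat primary cortical cells were plated and, 2 h later, given test chemical as a 1/10 dilution. Finally, βIII-tubulin immunostaining enabled automated imaging of neurite length.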

[4] = CCTE_Mundy_HCI_Cortical_Synap_Neur_Matur_NeuriteSpotCountPerNeuron: CCTE's Synaptogenesis and Neurite Maturation Assay in rat cortical cells for Neurite Spot Count per Neuron Count, Mundy Lab (AID 2284215)
Method in brief: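 Rat cortical primary cultures; AraC DIV 5 to arrest glia; dosing + media change DIV 7; fixed DIV 12. Anti-MAP2/anti-synaptophysin, Hoechst nuclei; HCI puncta count per neuron, positive fitting direction vs DMSO.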

[5] = CCTE_Mundy_HCI_Cortical_Synap_Neur_Matur_NeuriteCount: CCTE's Synaptogenesis and Neurite Maturation Assay in rat cortical cells for Neurite Count, Mundy Lab (AID 2284222);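 further: exposure from day 7 to day 12 in vitro with readout at day 12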
Method in brief: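 In this multiplexed morphology readout, rat primary cortical neurons are fixed at DIV 12 following dosing at DIV 7 and stained for MAP2, synaptophysin and nuclei. High-content image analysis yields neurite count.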

[6] = CCTE_Mundy_HCI_Cortical_Synap_Neur_Matur_CellBodySpotCount: CCTE's Synaptogenesis and Neurite Maturation Assay in rat cortical cells for Cell Body Spot Count, Mundy Lab (AID 2284223)
Method in brief: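 Rat cortical neurons; AraC @ DIV 5; dose + media change DIV 7; fix DIV 12; anti-MAP2/anti-synaptophysin IF, Hoechst; HCI count of soma synaptophysin puncta/neuron; DMSO = negative control.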

[7] = UKN2_HCS_IMR90_cell_viability: Viability Assessment in the University of Konstanz (UKN) Leist Lab Neural Crest Cell Migration Assay in human induced IMR90 Pluripotent Stem Cells (UKN2) (AID 2284233);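 further: cells exposed to compound for 24 h after a 24 h migration phase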
Method in brief: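 After calcein-AM/Hoechst staining, viability is quantified by high-content fluorescence imaging, relative to DMSO, in iPSC (IMR90)-derived neural crest cells. Exposure lasts 24 h, starting after a 24 h migration period on PLO/laminin/fibronectin coating.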

[8] = CCTE_Mundy_HCI_Cortical_NOG_NeuronCount: CCTE's Neurite Outgrowth Assay in rat cortical cells for Neuron Count, Mundy Lab (AID 2284236; active means hit-call score of the fitted dose curve at least 0.9, where 1 is the maximum;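 further: neurons counted by imaging betaIII-tubulin and Hoechst stained cortical cells; cells exposed to compound for about 48 hours before fixation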)
Method in brief: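 Read-out: neuron number by high-content imaging of betaIII-tubulin (Alexa Fluor-488) and Hoechst-labelled rat primary cortical cells.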

[9] = CCTE_Mundy_HCI_Cortical_NOG_BPCount: CCTE's Neurite Outgrowth Assay in rat cortical cells for Branch Point Count, Mundy Lab (AID 2284237)
Method in brief: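 Measured 50.33 h after dosing, this morphology endpoint uses rat primary cortical cultures labelled for betaIII-tubulin. Branch points are quantified by high-content imaging, with DMSO as negative control and baseline.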

[10] = CCTE_Mundy_HCI_hNP1_Casp3_7: CCTE's Caspase-Glo 3/7 Assay in human neuroprogenitor cells for Apoptosis, Mundy Lab (AID 2284240)
Method in brief: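 Apoptosis is scored by activated caspase-3/7 luminescence in WA09-derived neural progenitor cells, measured 26.5 h after chemical dosing. Values represent gain of signal relative to DMSO vehicle.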

[11] = CCTE_Mundy_HCI_Cortical_Synap_Neur_Matur_NeuronCount: CCTE's Synaptogenesis and Neurite Maturation Assay in rat cortical cells for Neuron Count, Mundy Lab (AID 2284242; active means hit-call score of the fitted dose curve at least 0.9, where 1 is the maximum)
Method in brief: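 Measured at DIV 12: fluorescently labelled neurons (Hoechst nuclei, MAP2) in rat primary cortical cultures, counted by high-content imaging. AraC suppressed glia from DIV 5; DMSO served as negative control.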

[12] = IUF_NPC2c_oligodendrocyte_migration_120hr: Leibniz Research Institute for Environmental Medicine (IUF) 120-hour Neural Progenitor Cell Migration Assay for Oligodendrocyte Migration (NPC2c) (AID 2284297)
Method in brief: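 Read-out is the mean distance of O4-positive oligodendrocytes from the sphere core edge at 120 h, normalized to radial glia migration and fitted in the gain direction against DMSO. Spheres of primary human neural progenitors differentiated on laminin under continuous compound exposure.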

[13] = IUF_NPC2a_radial_glia_migration_72hr: Leibniz Research Institute for Environmental Medicine (IUF) 72-hour Neural Progenitor Cell Migration Assay for Radial Glia Migration (NPC2a) (AID 2284299)
Method in brief: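 Spheres of human primary neural progenitors migrate on poly-D-lysine/laminin under compound exposure at 37C, 5% CO2. The 72 h radial glia migration distance comes from brightfield images, measured manually.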

[14] = IUF_NPC2b_neuronal_migration_120hr: Leibniz Research Institute for Environmental Medicine (IUF) 120-hour Neural Progenitor Cell Migration Assay for Neuron Migration (NPC2b) (AID 2284300)
Method in brief: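 Read-out is mean distance from sphere edge to each TUBB3-positive neuron at 120 h, expressed relative to radial glia migration distance and to DMSO baseline. Single 0.3 mm human NPC spheres differentiated on laminin under continuous compound exposure.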

[15] = IUF_NPC3_neuronal_differentiation_120hr: Leibniz Research Institute for Environmental Medicine (IUF) 120-hour Neuronal Differentiation Assay (NPC3) (AID 2284301)
Method in brief: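 Value is percent TUBB3-positive neurons among Hoechst-stained nuclei in the migration area, scored by trained CNN after 120 h differentiation. Primary hNPC spheres on poly-D-lysine/laminin, N2 medium, continuous dosing from day 0, half-refeed day 3; DMSO reference.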

[16] = IUF_NPC5_oligodendrocyte_differentiation_120hr: Leibniz Research Institute for Environmental Medicine (IUF) 120-hour Oligodendrocyte Differentiation Assay (NPC5) (AID 2284304; active means hit-call score of the fitted dose curve at least 0.9, where 1 is the maximum;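 further: primary human fetal neural progenitor spheres plated to migrate and differentiate; share of O4-positive cells among Hoechst nuclei found by CNN image analysis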)
Method in brief: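 Oligodendrocyte differentiation was scored after 120 h as the O4-positive share of Hoechst-stained nuclei across the neurosphere migration area, using a trained convolutional neural network on high-content fluorescence images. Human fetal neural progenitor spheres were dosed from day 0, normalised to DMSO.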

[17] = IUF_NPC2-5_cytotoxicity_72hr: Cytotoxicity Assessment at 72 hours in the Leibniz Research Institute for Environmental Medicine (IUF) Neural Progenitor Cell Migration and Differentiation Assay for Cytotoxicity (NPC2-5) (AID 2284306; active means hit-call score of the fitted dose curve at least 0.9, where 1 is the maximum;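 further: LDH release into supernatant measured by resorufin fluorescence marking membrane damage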)
Method in brief: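 Membrane-integrity cytotoxicity at 72 h, read as LDH-driven resorufin fluorescence in supernatant. hNPC spheres from fetal cortex differentiate on coated plates in N2 medium, 37C, 5% CO2; seven serial compound concentrations plus solvent control (DMSO ≤0.1%).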

[18] = IUF_NPC2-5_cytotoxicity_120hr: Cytotoxicity Assessment at 120 hours in the Leibniz Research Institute for Environmental Medicine (IUF) Neural Progenitor Cell Migration and Differentiation Assay (NPC2-5) (AID 2284307; active means hit-call score of the fitted dose curve at least 0.9, where 1 is the maximum)
Method in brief: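 Sphere plating starts differentiation and exposure together at day 0. Compound solution is half-replaced on day 3. At 120 h, medium supernatant is taken for an LDH membrane-integrity read based on resazurin reduction to resorufin fluorescence.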

[19] = IUF_NPC2-5_cell_number_120hr: Cell Number Assessment at 120 hours in the Leibniz Research Institute for Environmental Medicine (IUF) Neural Progenitor Cell Migration and Differentiation Assay (NPC2-5) (AID 2284308);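 further: count of Hoechst-stained nuclei in migration zone around plated human neural progenitor spheres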
Method in brief: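 hNPC spheres, one per well, PDL/laminin, N2 medium, 37C, 5% CO2. Dosing day 0 → half-medium change with fresh compound day 3 → fix 120 h. Readout: Hoechst+ nuclei count, migration area; 7 concentrations plus solvent control.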

[20] = IUF_NPC2-5_viability_120hr: Viability Assessment at 120 hours in the Leibniz Research Institute for Environmental Medicine (IUF) Neural Progenitor Cell Migration and Differentiation Assay (NPC2-5) (AID 2284312)
Method in brief: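 Alamar blue resorufin fluorescence read after 5 days of differentiation, with compound present from day 0 and replenished at day 3. Primary hNPC spheres on laminin-coated plates, 37C; seven concentrations plus solvent control, fitted against DMSO.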

[21] = CCTE_Mundy_HCI_iCellGluta_NOG_NeuronCount: CCTE's Neurite Outgrowth Assay in iCellGluta cells for Neuron Count, Mundy Lab (AID 2284340; active means hit-call score of the fitted dose curve at least 0.9, where 1 is the maximum;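 further: cells fixed about 48 h after compound addition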)
Method in brief: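 Neuron count read by automated high-content imaging of Hoechst 33342 and betaIII-tubulin/Alexa Fluor-488 labelling in human iPSC glutamatergic neurons. Activity fitted relative to DMSO.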

Measured: outcome

CCc1ccccc1
inactive: [1] | [2] | [3] | [4] | [5] | [6] | [7] | [8] | [9] | [10] | [11] | [12] | [13] | [14] | [15] | [16] | [17] | [18] | [19] | [20] | [21]
